# Laboratory results taken from PubChem BioAssay.
# The source made the active and inactive calls. Unless noted, no rule for the calls is given here. Square brackets hold non-standard residues; d marks the D form. Peptide text beside a SMILES is read from it. * marks the point of attachment. Phe(ol) = N[C@H](CO)Cc1ccccc1; Cbz = O=C(OCc1ccccc1)*; Boc = CC(C)(C)OC(=O)*; Aib = CC(C)(N)C(=O)O
# Columns and labels:
# [1] = viability loss with induced miR-34 in A549 – imaging, A549 dox-inducible miR-34, nuclei and caspase counts, primary screen (AID 1347080;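 active = compounds whose cell count with miR-34 switched on is under 0.7 times the count with it off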); settings: A549 miR-34 inducible, Hoechst nuclei count, 48 h
# [2] = chitosan synthesis blockers in C. neoformans – flow cytometry, Cibacron Brilliant Red staining (AID 1347148); settings: Cryptococcus neoformans chitosan, stronger effect = lower value; at 10 µM unless noted;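 also: compound exposure lasted three days at 37 degrees C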
# [3] = compounds altering viability of human ES cells (AID 493140); settings: human embryonic stem cell survival screen; stronger effect = higher value;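 also: cells exposed to compounds for four days before counting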
# [4] = molecular target: Mitogen-activated protein kinase 7 (Homo sapiens) (UniProt Q13164); experiment: Gal4-ERK5 driven luciferase induction – cell-based, HTS, primary screen (AID 1508626;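 active = luciferase signal above three times the same-plate solvent-only control wells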;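 also: luciferase driven by Gal4-ERK5 fusion binding five Gal4 sites before minimal TATA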); settings: HeLa Gal4-ERK5 transactivation, 18 h, at 5 µM, stronger effect = higher value
# [5] = stronger effect = lower value, cell number ratio, induced over uninduced
# [6] = measured here: relative caspase fold change +Dox/-Dox
# [7] = measured here: total cells with miR-34 induction, stronger effect = lower value
# [8] = measured here: total cells without miR-34 induction
# Sequence of Mitogen-activated protein kinase 7 (Homo sapiens) (Q13164 whole entry, looked up, the tested form may be a part): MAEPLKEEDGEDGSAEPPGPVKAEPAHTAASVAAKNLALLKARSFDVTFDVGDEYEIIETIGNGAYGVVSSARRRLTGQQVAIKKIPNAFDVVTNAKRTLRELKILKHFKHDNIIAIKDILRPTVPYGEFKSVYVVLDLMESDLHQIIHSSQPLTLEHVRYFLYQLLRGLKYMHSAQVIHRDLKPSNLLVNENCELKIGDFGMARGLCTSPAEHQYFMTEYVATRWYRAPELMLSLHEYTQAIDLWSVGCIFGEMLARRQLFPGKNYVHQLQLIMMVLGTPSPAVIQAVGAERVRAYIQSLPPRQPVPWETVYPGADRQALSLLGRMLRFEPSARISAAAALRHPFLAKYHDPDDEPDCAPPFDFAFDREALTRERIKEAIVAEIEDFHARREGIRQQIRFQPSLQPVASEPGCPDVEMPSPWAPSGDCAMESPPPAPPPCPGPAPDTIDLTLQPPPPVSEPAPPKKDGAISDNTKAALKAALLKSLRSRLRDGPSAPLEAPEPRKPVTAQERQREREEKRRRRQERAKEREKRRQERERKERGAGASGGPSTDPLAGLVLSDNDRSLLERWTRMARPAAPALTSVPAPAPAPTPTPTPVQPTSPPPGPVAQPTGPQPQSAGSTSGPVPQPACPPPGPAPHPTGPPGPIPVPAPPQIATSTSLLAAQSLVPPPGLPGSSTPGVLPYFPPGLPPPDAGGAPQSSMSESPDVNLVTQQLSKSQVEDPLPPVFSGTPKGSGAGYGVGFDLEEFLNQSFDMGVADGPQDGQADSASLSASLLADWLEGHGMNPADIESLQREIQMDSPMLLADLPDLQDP
SMILES,"fold change [1, 5]","fold change [1, 6]","cell count [1, 7]","cell count [1, 8]",fold fluorescence [2],survival [3],luciferase signal [4]
CC[C@H]1[C@@H]2C=C[C@@H]3[C@H]4C/C=C\C(=O)NCCC[C@@H]5NC(=O)C(=C5O)C(=O)CC[C@@H]4C[C@@H]3[C@H]2C[C@H]1C,1.96 (inactive),0.587,636,324,7.3 [at 104 µM] (inactive),–,–
COC(=O)CNC(=O)C(=O)OC,0.976 (inactive),1.36,6040,6190,3.39 (inactive),–,–
C=CC1CN2CCC1C[C@@H]2[C@H](O)c1ccnc2ccc(OC)cc12 (stereo not given in full),0.899 (inactive),1.42,4890,5440,5.27 [at 154.1 µM] (inactive),–,–
C[C@H]([C@H](C)N1CC(=O)NC(=O)C1)N1CC(=O)NC(=O)C1,0.938 (inactive),0.644,1940,2070,4.39 [at 177.1 µM] (inactive),–,–
CCCCCCCC/C=C\CCCCCCCC(=O)OC[C@H](CO)OC(=O)CCCCCCC/C=C\CCCCCCCC,1.03 (inactive),0.954,5310,5170,4.1 (inactive),–,–
CN([C@@H](Cc1ccc(OS(=O)(=O)c2cccc3cnccc23)cc1)C(=O)N1CCN(c2ccccc2)CC1)S(=O)(=O)c1cccc2cnccc12,0.962 (inactive),1.57,5440,5650,3.04 [at 69.3 µM] (inactive),–,–
CCCCC/C=C\C\C=C/C=C/C=C/[C@@H](SC[C@H](NC(=O)CC[C@H](N)C(=O)O)C(=O)NCC(=O)O)[C@@H](O)CCCC(=O)O,1.08 (inactive),1.43,6410,5930,3.59 [at 1 µM] (inactive),–,–
CC(=O)NC(C)(C)C(=O)N1CCC[C@H]1C(=O)NC(C)(C)C(=O)N[C@@H](C)C(=O)NC(C)(C)C(=O)N[C@@H](C)C(=O)N[C@@H](CCC(N)=O)C(=O)NC(C)(C)C(=O)N[C@H](C(=O)NC(C)(C)C(=O)NCC(=O)N[C@@H](CC(C)C)C(=O)NC(C)(C)C(=O)N1CCC[C@H]1C(=O)N[C@H](C(=O)NC(C)(C)C(=O)NC(C)(C)C(=O)N[C@@H](CCC(=O)O)C(=O)N[C@@H](CCC(N)=O)C(=O)N[C@H](CO)Cc1ccccc1)C(C)C)C(C)C (Ac-[Aib]P[Aib]A[Aib]AQ[Aib]V[Aib]GL[Aib]PV[Aib][Aib]EQ[Phe(ol)]),1.08 (inactive),1.3,1460,1350,7.73 [at 25.5 µM] (inactive),–,–
CCC(C)[C@H](NS(=O)(=O)c1cccc2ccccc12)C(=O)N[C@H](C=O)Cc1c[nH]c2ccccc12 (stereo not given in full),0.877 (inactive),1.24,2990,3410,3.23 [at 101.7 µM] (inactive),–,–
CCCCCCCCCCCCCCCCOC[C@H](CO)OC(C)=O,0.961 (inactive),1.5,5130,5340,4.43 (inactive),–,–
CCCCCCCCCCCCCCCCOC[C@H](CO)OC,0.866 (inactive),0.894,4770,5500,4.63 (inactive),–,–
NC1=NC2C(N=C(Br)N2C2O[C@H]3COP(=O)(O)O[C@@H]3[C@@H]2O)C(=O)N1 (stereo not given in full),0.962 (inactive),1.29,6370,6620,4.24 [at 117.3 µM] (inactive),–,–
CCCCCCCCCCCCCCCCCCc1ccc(C(=O)/C=C/C(=O)O)cc1,0.918 (inactive),0.873,5110,5560,13.3 [at 116.6 µM] (inactive),–,–
CC(C)[C@H](NC(=O)CNC(=O)OC(C)(C)C)C(=O)N[C@H](C=O)C(C)C (Boc-Gly-Val-Val-aldehyde),0.895 (inactive),1.12,5740,6410,10.2 [at 139.9 µM] (inactive),–,–
O=C[C@@H]1CCCN1C(=O)[C@@H]1CCCN1C(=O)OCc1ccccc1 (Cbz-Pro-Pro-aldehyde),0.854 (inactive),1.14,5160,6040,5.13 [at 151.3 µM] (inactive),–,–
COC(=O)/C=C/c1ccc(C(=O)NCC(=O)N[C@@H](CCC(=O)OC)C(=O)N[C@@H](CC(C)C)C(N)=O)cc1,0.902 (inactive),1.99,5510,6100,4.66 [at 96.4 µM] (inactive),–,–
CCCCC[C@H](O)CC(=O)CCc1ccc(O)c(OC)c1,0.985 (inactive),0.961,5360,5440,5.62 [at 169.8 µM] (inactive),–,–
CCCCC/C=C\C/C=C\C/C=C\C=C\[C@@H](O)CCCC(=O)O,0.957 (inactive),1.24,5700,5960,4.16 [at 1 µM] (inactive),128 (inactive),–
CCCCCC(=O)/C=C/C=C\CCCCCCCC(=O)O,0.995 (inactive),1.29,5630,5650,4.25 [at 1 µM] (inactive),99.8 (inactive),–
CC(C)c1cccc(O)c(=O)c1,0.903 (inactive),1.02,1840,2030,10.2 [at 304.5 µM] (inactive),–,44 AU (inactive)
N#C/C(=C\c1cc(Cl)cc(Cl)c1)c1cccnc1,1.04 (inactive),0.973,1950,1890,4 [at 181.7 µM] (inactive),87.3 (inactive),–
CCCCC/C=C\C/C=C\CCCCCCCC(=O)NCC(=O)O,0.95 (inactive),1.28,6210,6540,3.7 (inactive),52.3 (inactive),–
